Measured values published in PubChem BioAssay (NCATS).
Records with an inconclusive call do not appear. Active and inactive are the calls of the source. Calls follow the shape of the dose curve; as a rule, active = well fitted inhibition curve with a large enough effect; inconclusive = small, poorly fitted or top-dose-only effect; inactive = no such curve, though single readings can be large or run the other way.

The compounds below were run against Cytochrome P450 2C19 (Homo sapiens) (UniProt P33261) (assay: qHTS Assay for Inhibitors and Substrates of Cytochrome P450 2C19 (AID 899; also: nearly all actives have a fitted effect of over 60% in size)). Conditions: recombinant CYP2C19, luciferin-H EGE luminescence; series mostly up to 11.4 µM.
Method in brief: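 Human CYP2C19 (5nM) with Luciferin-H EGE at 10uM (its KM) in 50mM KPO4 was preincubated with compound for 10 min at 37C. NADPH regeneration started a 60 min 37C reaction. Luciferin was read by luminescence, normalized to 57uM ketoconazole.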
Potency is read from the fitted curve at half-maximal effect.

Sequence of Cytochrome P450 2C19 (Homo sapiens) (P33261 whole entry, looked up): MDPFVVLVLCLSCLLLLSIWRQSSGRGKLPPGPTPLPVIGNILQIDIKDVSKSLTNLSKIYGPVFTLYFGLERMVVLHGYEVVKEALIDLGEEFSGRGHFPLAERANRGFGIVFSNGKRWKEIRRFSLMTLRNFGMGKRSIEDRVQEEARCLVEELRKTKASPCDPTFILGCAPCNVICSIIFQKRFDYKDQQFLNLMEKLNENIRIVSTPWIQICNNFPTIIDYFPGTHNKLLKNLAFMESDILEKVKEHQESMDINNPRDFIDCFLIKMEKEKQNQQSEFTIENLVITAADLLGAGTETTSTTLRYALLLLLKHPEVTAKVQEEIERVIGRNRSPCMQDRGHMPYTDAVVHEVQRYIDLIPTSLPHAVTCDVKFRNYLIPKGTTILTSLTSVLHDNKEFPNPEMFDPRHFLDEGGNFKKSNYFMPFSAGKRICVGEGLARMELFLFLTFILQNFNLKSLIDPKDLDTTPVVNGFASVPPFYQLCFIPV

Potency, active:
N#C[C@H](c1ccccc1)N1CCCN([C@@H](C#N)c2ccccc2)C1c1ccccc1O (stereo not given in full) 0.251 µM
CSC1(SC2=NCCN2)SC2(NCCN2)S1 1.58 µM
O=C(CC(=O)c1ccncc1)c1ccccc1 0.398 µM
O=S(=O)(O)c1cc(O)c2c(N=Cc3ccccc3O)cc(S(=O)(=O)O)cc2c1 1.58 µM
BrC(c1cccc2ccccc12)c1cccc2ccccc12 1.26 µM
O[C@@H](C1=C/C(=C\c2ccncc2)c2ccccc21)c1ccncc1 0.158 µM
Cc1ccc(S(=O)(=O)Nc2cc(=O)[nH]c3c2CCC3)cc1 0.631 µM
Cn1ncc2c(NCCc3ccccc3)nc(Cl)nc21 0.126 µM
CCCCSCc1nc2nc(Cl)c(Cl)nc2[nH]1 2 µM
Nc1nc(SCCc2ccccc2)c2[nH]cnc2n1 0.631 µM
O=C(O)c1ccc(SSc2ccc(C(=O)O)cn2)nc1 2.51 µM

Potency, inactive:
O=C1CNCCCN2CCN(CCCNCC(=O)Nc3ccc(cc3)S(=O)(=O)c3ccc(cc3)NC(=O)CNCCCN3CCN(CCCNCC(=O)Nc4ccc(cc4)S(=O)(=O)c4ccc(cc4)N1)CC3)CC2
Nc1ncnc2nc[nH]c12.Nc1ncnc2nc[nH]c12.[Cl][Pt]([Cl])([Cl])[Cl]
Nc1[nH]c(=S)[nH]c(=O)c1N=Nc1c(Br)cc(S(N)(=O)=O)cc1Br
Cn1c(=O)c2[nH]c(CCCCc3nc4c([nH]3)c(=O)n(C)c(=S)n4C)nc2n(C)c1=S
